# Pol eta inh-1: qHTS for Inhibitors of Polymerase Eta | 1.2% of 390,000 active | recombinant Pol eta, fluorescent DNA replication assay | Potency, µM (titrated, usually from 114 µM), for the others: top-dose activity change, negative = inhibition, actives largely listed as inhibitors | DNA polymerase eta (Homo sapiens), Q9Y253; note: potency is the fitted concentration of half-maximal effect; % is set by controls: 0 for no effect and ±100 for the full control effect
#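 Pol eta at 10 nM preincubated with compounds 15 min at room temperature; reaction started with fluorescent substrate (50 nM final) and read kinetically at 0 and 10 min.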
# PI5P4K alpha inh: qHTS for Inhibitors of phosphatidylinositol 5-phosphate 4-kinase (PI5P4K) | Phosphatidylinositol 5-phosphate 4-kinase type-2 alpha (Homo sapiens), P48426 | PI5P4Kalpha enzyme, ADP-Glo luminescence, 60 min; hits give low values | max response, % | 1.2% of 330,000 active | AID 652105, 2013; active = max response of -50% or lower; inconclusive = between -30% and -50%; inactive = -30% or higher; note: value at the top dose of about 77 µM; % is set by controls: 0 for no effect and ±100 for the full control effect
#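 Controls without substrate or without enzyme flank wells where PI5P4Kalpha converts substrate using 5 microM ATP (final). Incubation lasts 60 minutes at room temperature; ADP formed is read by ADP-Glo luminescence.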
# POLB inh: qHTS Assay for Inhibitors of DNA Polymerase Beta; Pol beta primer extension/strand displacement, fluorescence kinetic; 1.3% of 340,000 active; Potency, µM (highest dose often 114 µM), inactives show at the top dose activity change, negative = inhibition, most hits filed as inhibitors; P06746; note: potency is the fitted concentration of half-maximal effect; % is set by controls: 0 for no effect and ±100 for the full control effect
#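 10 nM enzyme + cpd, 15 min RT; start with substrate 50 nM final; read 0 min and after 10 min RT. Corrected, normalized data; 4-parameter Hill curve fit.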
# Pol kappa inh-1: qHTS for Inhibitors of Polymerase Kappa | purified Pol kappa, fluorescent DNA synthesis assay, 10 min | 0.53% of 400,000 active | Potency, µM (highest dose often 107 µM), without a hit: at the top dose activity, negative = inhibition, hits mostly inhibitors | DNA polymerase kappa (Homo sapiens), Q9UBT6 | AID 588579, 2011; note: potency is the fitted concentration of half-maximal effect; % is set by controls: 0 for no effect and ±100 for the full control effect
#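 Kinetic fluorescence readout at 0 and 10 min followed reaction start with substrate at 50 nM final. Beforehand, enzyme (10 nM Pol kappa) stood 15 min with compound at room temperature; buffer-only wells were negative controls.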
# FEN1 inh: qHTS Assay for the Inhibitors of Human Flap endonuclease 1 (FEN1); Potency, µM (doses to about 114 µM), for the others: at the highest dose activity change, negative = inhibition, actives largely listed as inhibitors; Recombinant FEN1 flap cleavage, fluorescence, 15 min; 0.35% of 390,000 active; P39748; note: potency is the fitted concentration of half-maximal effect; % is set by controls: 0 for no effect and ±100 for the full control effect; nearly all actives have a fitted effect of over 65% in size
#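 FEN1 at 10 nM preincubated with compounds 15 min at room temperature, then flap DNA substrate added at 50 nM final. Signal read at 0 and 15 min; concentration-response fitted with four-parameter Hill equation.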
# Pol iota inh: qHTS for Inhibitors of Polymerase Iota; DNA polymerase iota (Homo sapiens), Q9UNA4; Pol iota fluorescent replication assay, 10 min; Potency, µM (top dose mostly 115 µM), without a hit: at the top dose activity, negative = inhibition, usual class: inhibitors; 1% of 390,000 active; AID 588590, 2011; note: potency is the fitted concentration of half-maximal effect
#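 Pol iota at 10 nM preincubated 15 min with compounds at room temperature; reaction started with fluorescent substrate, 50 nM final. Fluorescence read kinetically at 0 and 10 min; buffer-only wells as negative control.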
# Pol kappa inh-2: qHTS for Inhibitors of Polymerase Kappa: Confirmatory Assay for Cherry-picked Compounds; shares compounds with Pol eta inh-1; purified Pol-kappa, fluorescent strand-displacement substrate; Potency, µM, most hits filed as inhibitors; 76% of 920 active; note: potency is the fitted concentration of half-maximal effect
# Pol eta inh-2: qHTS for Inhibitors of Polymerase Eta: Confirmatory Assay for Cherry-picked Compounds; shares compounds with Pol eta inh-1; Pol eta primer extension, TAMRA/BHQ fluorescence, 10 min; Potency, µM, actives largely listed as inhibitors; 64% of 2,600 active; AID 720502, 2013; note: potency is the fitted concentration of half-maximal effect
# * hit, by the source's call; ? = inconclusive; nt = not tested or not shown; [ ] = remark or other dose. Hits are enriched below; roughly 2.8% of the tested compounds scored in any of these assays. Unless noted, calls come from the whole dose curve; as a rule, active = well fitted curve in the direction sought with a large enough effect; inconclusive = small, poorly fitted or top-dose-only effect, or another doubt; inactive = no such curve, though single readings can be large; an effect the other way counts as inactive or inconclusive.
SMILES,Pol eta inh-1,PI5P4K alpha inh,POLB inh,Pol kappa inh-1,FEN1 inh,Pol iota inh,Pol eta inh-2,others
COC(=O)c1cc(NC(=O)c2ccc3c(c2)NC(=O)c2ccccc2S3)cc(C(=O)OC)c1,50µM*,nt,6.3µM*,-32%,2%,?,?,Pol kappa inh-2=9.5*
Cc1cc(NS(=O)(=O)c2ccc(NC(=O)/C=C/c3ccco3)cc2)nc(C)n1,28µM*,-10,0%,79µM*,-33%,?,34*,
CCN(CC)CCNS(=O)(=O)c1ccc2[nH]cc(C(=O)O)c(=O)c2c1,22µM*,nt,18µM*,?,-9%,?,27*,
Cc1cc(=O)oc2cc(OCC(=O)N3CCCc4ccccc43)ccc12,-7%,-2,-2%,4%,6%,11%,nt,
Cc1ccc(C)c2c1c1ccccc1n2C,-23%,26,1%,-8%,7%,43%,nt,
C[C@@](N)(C(=O)O)c1ccc(P(=O)(O)O)cc1,nt,nt,nt,-13%[19.4 µM],nt,nt,nt,
N#Cc1c(-c2ccc(Cl)c([N+](=O)[O-])c2)no[n+]1[O-],nt,nt,nt,nt,nt,nt,76*,
Cn1c(=O)c(C(=O)c2ccc(S(C)(=O)=O)c(Cl)c2Cl)c(O)c2ccccc21,-19%,3,nt,7%,-14%,14%,nt,
COc1cccc2sc(N3CCN(C(=O)CCS(=O)(=O)c4ccc(F)cc4)CC3)nc12,-4%,nt,?,-7%[60.1 µM],-1%,7%,nt,
COc1ccc(OCCn2nnc3sc4c(c3c2=O)CCCC4)cc1,nt,nt,11µM*,?,-2%,71µM*,?,Pol kappa inh-2=?
CC(C)CSC1=NSC2=NC(=O)/C(=C\c3coc4ccccc4c3=O)C(=N)N12,18µM*,?,45µM*,-30%,?,?,76*,
CC(=O)NS(=O)(=O)c1ccc(NC(=O)/C=C/c2ccc(C)o2)cc1,22µM*,?,-16%,?,-6%,?,43*,
O=C(O)C/C(=C\c1cccc(NC(=O)c2ccccc2Cl)c1)c1nc2ccccc2s1,50µM*,?,?,?,11%,50µM*,?,
CN(Cc1ccncc1)C(=O)[C@@H]1CCCN1C(=O)[C@@H]1CCCN1,nt,1,nt,nt,nt,nt,nt,
Cc1c(Cl)cnn1CC(=O)NC1C(=O)N2C(C(=O)O)=C(CSc3nnnn3C)CSC12 (stereo unspecified),22µM*,-4,20µM*,?,-21%,?,43*,
O=S(=O)(Nc1ccc(O)c(Sc2nc3ccccc3s2)c1)c1cc(Cl)ccc1Cl,79µM*,nt,?,?,?,?,?,
CCOC(=O)c1c(NC(=O)c2cc3ccccc3c(=O)o2)sc2c1CCCC2,-7%,nt,18%,-8%,-2%,-3%,nt,

# Screening data from PubChem.
